Compound activity as filed in PubChem.
FMDV antiviral: High Throughput Screening for Foot and Mouth Disease Virus Antivirals | Potency, µM (series often up to 57.9 µM), usual class: inhibitors | AID 1159524, 2015 | hit rate 1.2% among 410,000 | FMDV antiviral cell-based qHTS; calls by dose curve; tested in HEK293T cells; note: read-out not given here; nearly all actives have a fitted effect of over 45% in size
MARV entry inh: qHTS for inhibitors of binding or entry into cells for Marburg Virus | Marburg virus pseudotyped entry inhibition, cell reporter | Potency, µM (titrated, usually from 37.8 µM), most hits filed as inhibitors | hit rate 1.8% among 300,000 | AID 540276, 2011; calls by dose curve; tested in HEK293 cells
VACV mCherry inh: qHTS for Stage-Specific Inhibitors of Vaccinia Orthopoxvirus: mCherry Reporter Primary qHTS | Vaccinia virus mCherry reporter infection, fluorescence | Potency, µM (highest dose often 36.5 µM), usual class: inhibitors | hit rate 0.63% among 310,000; calls by dose curve; tested in A549 cells; note: nearly all actives have a fitted effect of over 35% in size
Vaccinia Venus: qHTS for Stage-Specific Inhibitors of Vaccinia Orthopoxvirus: Venus Reporter Primary qHTS. Potency, µM (top dose mostly 36.5 µM), actives largely listed as inhibitors. hit rate 0.46% among 330,000. Vaccinia virus Venus reporter expression, fluorescence; calls by dose curve; tested in A549 cells; note: nearly all actives have a fitted effect of over 30% in size
LASV entry inh: qHTS for Inhibitors of binding or entry into cells for Lassa Virus. Lassa virus pseudotype entry inhibition, cell reporter. Potency, µM (highest dose often 37.9 µM), actives largely listed as inhibitors. hit rate 1.2% among 300,000; calls by dose curve; tested in HEK293 cells; note: nearly all actives have a fitted effect of over 50% in size
HCMV antiviral: qHTS Assay for inhibitors of the human cytomegalovirus (HCMV). HFF cells, HCMV-luciferase reporter, 72 h; active compounds read low. activity change, negative = inhibition, % at 57.5 µM. hit rate 4.5% among 410,000; in the data active = activity change below about -60%; inconclusive = no clear call, values can overlap the other calls; inactive = above about -39%
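Screen run at 2 compound doses on HFFs infected with reporter HCMV, MOI 1 PFU/cell. Luciferase activity from cell lysates at 72 h post infection gave inhibition relative to buffer-only and Salinomycin wells.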
Each line names hits and unclear results; the compound was inactive in the other large screens. Sampled rows, rich in hits. Any-hit rate of the full collection: about 6.5%.

CCCCc1ccc(Nc2ncnc3nc[nH]c23)cc1	VACV mCherry inh 10µM (no result: MARV entry inh, LASV entry inh)
Cc1ccc(C(C)C)cc1OCC(=O)Nc1nnc(C2CC2)s1	MARV entry inh inconclusive, VACV mCherry inh 2µM, LASV entry inh inconclusive, HCMV antiviral -84
Cc1cc(S(=O)(=O)NCCc2csc(-c3cccc(F)c3)n2)ccc1F	VACV mCherry inh inconclusive, Vaccinia Venus 11.2µM (no result: MARV entry inh)
COc1ccc(-c2noc(CCC(=O)Nc3ccccc3Cl)n2)cc1OC	none
COc1cc(NC(=O)COc2ccc(-n3ccnc3)cc2)cc(OC)c1	FMDV antiviral inconclusive, HCMV antiviral -87
CCOc1cc(Br)c(C=O)cc1OCC	HCMV antiviral -92
C=C(CC(=O)OC)C[C@]1(CC(=O)OC)CC2(CC=C(C)C)C(=O)C(C(=O)c3ccccc3)=C(OC(=O)c3ccc(Br)cc3)C(CC=C(C)C)(C1)C2=O (stereo partly drawn)	none (no result: FMDV antiviral, VACV mCherry inh, Vaccinia Venus, LASV entry inh, HCMV antiviral)
O=C(CN(Cc1ccccc1Cl)C(=O)c1csnn1)NCc1ccc2c(c1)OCO2	VACV mCherry inh inconclusive
Cc1cc(=O)n2c(sc3ccccc32)c1C#N	HCMV antiviral -90.5
CCN(CC)Cc1c(O)ccc2c([N+](=O)[O-])c(C)n(-c3ccc(OC)cc3)c12	MARV entry inh inconclusive, HCMV antiviral -96 (no result: VACV mCherry inh)
CCc1nn2cc(C(=O)c3cc(Cl)ccc3O)cnc2c1-c1ccc(F)cc1	FMDV antiviral inconclusive, LASV entry inh inconclusive, HCMV antiviral -70
COc1ccc(-n2c(CNc3ccc(C)cc3)nnc2SCC(=O)Nc2nc(-c3ccccc3)cs2)cc1	MARV entry inh inconclusive (no result: VACV mCherry inh, Vaccinia Venus)
COc1ccc(C(=O)Nc2nc3ccccc3s2)c(OC)c1	FMDV antiviral 0.13µM, MARV entry inh inconclusive, LASV entry inh inconclusive, HCMV antiviral -97
O=C(O)[C@H]1CCCN1	none (no result: MARV entry inh, LASV entry inh, HCMV antiviral)
CCOc1cc(-c2ccc3c(c2)OCO3)cc(=[O+]CC)c2c(C)oc(C)c12	none (no result: FMDV antiviral, MARV entry inh, LASV entry inh, HCMV antiviral)
Cc1ccc(C(=O)COC(=O)c2ccc3c(c2)C(=O)N(c2cccc4ncccc24)C3=O)cc1	FMDV antiviral inconclusive, MARV entry inh inconclusive, LASV entry inh inconclusive, HCMV antiviral -94 (no result: VACV mCherry inh, Vaccinia Venus)
COc1cc(NC(=O)Cn2c(=O)oc3cc(S(=O)(=O)N4CCCCCC4)ccc32)cc(OC)c1	none (no result: MARV entry inh)
CCCCCCCn1c(=O)c(C(=O)Nc2cnccn2)c(O)c2ccccc21	MARV entry inh inconclusive, LASV entry inh inconclusive, HCMV antiviral -62
CCOc1ccc2nc(NC(=O)CSc3nc4c(c(=O)n(C)c(=O)n4C)n3C(C)C)sc2c1	FMDV antiviral 22.4µM, MARV entry inh inconclusive
COc1ccc(OC)c(NC(=O)CSc2cn(CC(=O)N3CCCCCC3)c3ccccc23)c1	FMDV antiviral inconclusive, LASV entry inh inconclusive, HCMV antiviral inconclusive (no result: MARV entry inh)
O=C(Nc1ccc(S(=O)(=O)Nc2ccc(F)cc2)cc1)c1ccc(CN2CCOCC2)cc1	FMDV antiviral inconclusive, MARV entry inh inconclusive, LASV entry inh inconclusive, HCMV antiviral -64.6
CC(=O)Nc1cnc(-c2cc(C)c(O)c(C)c2)cn1	none (no result: MARV entry inh, LASV entry inh)
CCn1c(=S)sc2c(=O)n(-c3ccccc3)c(=S)[nH]c21	MARV entry inh inconclusive, HCMV antiviral -94
Cc1ccccc1NC(=O)Cn1nnc(C(=O)NCc2ccco2)c1N	MARV entry inh inconclusive, VACV mCherry inh inconclusive, Vaccinia Venus 4µM
COc1ccc(/C=N/Nc2ccc(C(=O)O)cc2)cc1OC	FMDV antiviral inconclusive (no result: MARV entry inh, VACV mCherry inh, Vaccinia Venus, LASV entry inh)
Cc1ccc(-n2nc3c(N4CCC(C(=O)N5CCC(C(N)=O)CC5)CC4)nnc(C)c3c2C)cc1	HCMV antiviral -61 (no result: MARV entry inh, VACV mCherry inh, Vaccinia Venus, LASV entry inh)
Cc1ccc(S(=O)(=O)N2CCN(Cc3ccccc3)CC2)cc1	HCMV antiviral -60.3 (no result: VACV mCherry inh, Vaccinia Venus, LASV entry inh)
CCC(C)(C)n1nnnc1C(c1cccs1)N1CC=C(c2ccc(F)cc2)CC1 (stereo not drawn)	MARV entry inh 14.6µM, LASV entry inh inconclusive, HCMV antiviral -63.1 (no result: FMDV antiviral)
O=c1c(Cc2ccc(Cl)cc2Cl)c(O)ccn1CCCN1CCOCC1	none
COc1ccc(NC(=O)c2ccc(-c3ccc([N+](=O)[O-])cc3)o2)cc1OC	FMDV antiviral inconclusive, MARV entry inh inconclusive, LASV entry inh inconclusive, HCMV antiviral -72
COc1ccc(OC)c(CNc2ccc([N+](=O)[O-])cc2C)c1	FMDV antiviral inconclusive, HCMV antiviral -91
